IDH1 R132H inh: qHTS for Inhibitors of mutant isocitrate dehydrogenase 1 (IDH1): qHTS. Isocitrate dehydrogenase [NADP] cytoplasmic (Homo sapiens), O75874. actives 0.093% (n = 390,000). Potency, µM (doses to about 76.6 µM), for the others: at the highest dose activity change, negative = inhibition, most hits filed as inhibitors. IDH1-R132H enzyme, NADPH consumption, diaphorase/resazurin fluorescence; further: potency means the concentration at half of the fitted maximal effect; on the % scale 0 is the no-effect control and ±100 the full control effect; nearly all actives have a fitted effect of over 65% in size
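IDH1-R132H (0.5 ug/mL dispensed) in pH 7.5 Tris buffer was preincubated 30 min with compound, then given a substrate mix of 0.016 mM NADPH and 2 mM alpha-KG for 80 min at room temperature; remaining NADPH was read by diaphorase/resazurin fluorescence.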
ASM inhibitor: Inhibitors of Secretory Acid Sphingomyelinase (S-ASM): qHTS; actives 0.006% (n = 340,000); placental ASM, HMU-PC fluorogenic substrate, 60 min; AID 504937, 2011; Potency, µM (top dose mostly 57.5 µM), inactives show top-dose activity change, negative = inhibition, hits mostly inhibitors; further: potency means the concentration at half of the fitted maximal effect
Target sequence (P17405 47-631 limits assumed): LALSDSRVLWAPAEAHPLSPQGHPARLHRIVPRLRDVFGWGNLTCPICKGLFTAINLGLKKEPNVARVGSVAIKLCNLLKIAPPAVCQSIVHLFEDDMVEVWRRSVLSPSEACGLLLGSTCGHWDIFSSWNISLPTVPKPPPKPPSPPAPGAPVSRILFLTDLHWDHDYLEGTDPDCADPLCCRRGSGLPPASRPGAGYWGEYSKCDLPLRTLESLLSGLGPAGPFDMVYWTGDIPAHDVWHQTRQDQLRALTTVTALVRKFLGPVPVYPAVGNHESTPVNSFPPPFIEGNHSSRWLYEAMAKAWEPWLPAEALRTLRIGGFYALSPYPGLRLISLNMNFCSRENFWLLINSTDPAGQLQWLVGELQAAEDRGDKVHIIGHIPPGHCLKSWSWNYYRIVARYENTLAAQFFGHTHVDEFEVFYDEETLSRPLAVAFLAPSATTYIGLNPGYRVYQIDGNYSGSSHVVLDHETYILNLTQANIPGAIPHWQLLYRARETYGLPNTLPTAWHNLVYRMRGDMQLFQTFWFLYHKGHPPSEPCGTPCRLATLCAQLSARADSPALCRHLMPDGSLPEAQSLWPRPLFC
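Steps: dispense placental human ASM, pin compound, wait 10 min at room temperature, add HMU-PC0 substrate at 9 uM final, incubate 60 min at 37 °C, add stop solution raising pH to 10, read fluorescence.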
Mito fusion act: qHTS Assay for Small Molecule Inhibitors of Mitochondrial Division or Activators of Mitochondrial Fusion | S. cerevisiae fusion-defective mutant growth rescue, CellTiterGlo 48 h | Potency, µM (titrated, usually from 46.1 µM), without a hit: at the highest dose growth rescue (activation), most hits filed as activators | actives 0.23% (n = 320,000); further: potency means the concentration at half of the fitted maximal effect; % of control where 0% means no effect; nearly all actives have a fitted effect of over 45% in size
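Yeast fusion mutant, YPEG (non-fermentable carbon), compound, 48 h at 37C non-permissive; CellTiterGlo added, 10 min RT, luminescence read. Rescued growth = division inhibition.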
LDHA inh: qHTS assay for inhibitors of human lactate dehydrogenase | activity change, % (values are at about 110 or 230 µM) | L-lactate dehydrogenase A chain (Homo sapiens), P00338 | AID 1347041, 2019 | purified LDHA, NADH/diaphorase-resazurin fluorescence; hits give low values | actives 0.15% (n = 480,000); in the data active means activity change below about -30%; inconclusive means mostly about -25% to -30%;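 further: plate controls were DMSO wells for no effect and wells without enzyme for full effect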
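Remaining NADH was detected by diaphorase (0.133 mg/mL) converting 37 µM resazurin to fluorescent resorufin, read at 0 and 20 minutes. The preceding 5-minute room-temperature reaction used 2 nM LDHA, 0.2 mM sodium pyruvate and 0.06 mM NADH at pH 7.4.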
RGS4 inhibitor: Inhibitors of Regulator of G Protein Signaling (RGS) 4: qHTS; actives 0.039% (n = 390,000); Regulator of G-protein signaling 4 (Homo sapiens), P49798; Potency, µM (series often up to 114 µM), for inactives: at the top dose activity change, negative = inhibition, actives largely listed as inhibitors; Transcreener GDP fluorescence polarization, RGS4-accelerated GTP hydrolysis; further: potency means the concentration at half of the fitted maximal effect; on the % scale 0 is the no-effect control and ±100 the full control effect; nearly all actives have a fitted effect of over 75% in size
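MLSMR compounds (23 nl, pin-transferred) preincubated 10 min at room temperature with a 500nM (2x) first reagent, then RGS4 at 900nM (2x) plus Transcreener GDP mix added; fluorescence polarization (620/688 nm) read before and after 90 min at 30 °C.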
ClpP mod: qHTS Assay for Activators of ClpP. ATP-dependent Clp protease proteolytic subunit (Bacillus subtilis (strain 168)), P80244. purified B. subtilis ClpP, FRET peptide cleavage, 20 min. actives 1.9% (n = 340,000). Potency, µM (titrated, usually from 57.5 µM), for the others: at the highest dose activity change, negative = active; active means well fitted falling curve with a large enough effect; inconclusive means small, poorly fitted or top-dose-only effect; inactive means no such curve, though single readings can be large or run the other way; further: potency means the concentration at half of the fitted maximal effect; the source files actives as falling curves though it sought activators and does not explain the sign; nearly all actives have a fitted effect of over 65% in size
Target sequence (P80244 whole entry, looked up): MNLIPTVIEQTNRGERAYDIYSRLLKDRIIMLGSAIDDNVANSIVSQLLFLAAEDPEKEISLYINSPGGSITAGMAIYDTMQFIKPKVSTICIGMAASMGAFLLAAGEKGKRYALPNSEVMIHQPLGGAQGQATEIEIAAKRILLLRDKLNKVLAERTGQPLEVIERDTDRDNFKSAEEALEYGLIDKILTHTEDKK
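FRET quenching reversal measured ClpP activation: 10 microg/mL B. subtilis ClpP at pH 8 with the FRET-FV decapeptide, read at 430 nm after 320 nm excitation. The 20-min minus 0-min signal was scaled between DMSO/no-enzyme wells and ADEP (5.8 microM final).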
Resorufin autofl: qHTS for Inhibitors of mutant isocitrate dehydrogenase 1 (IDH1): Cherrypicks Autofluorescence Interference; shares compounds with IDH1 R132H inh; Resorufin detection reagent fluorescence interference, cell-free; inhibition of signal, % at 51.2 µM; 750 tested, under 10 active;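 further: 0% = wells with normal resorufin and full inhibition = wells lacking resorufin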
IDH1 WT: qHTS for Inhibitors of mutant isocitrate dehydrogenase 1 (IDH1): Cherrypicks in WT IDH1; actives 9% (n = 750); shares compounds with IDH1 R132H inh; WT IDH1 enzyme, NADPH diaphorase/resazurin fluorescence; Potency, µM (series often up to 115 µM), for inactives: at the top dose activity change, negative = inhibition, actives largely listed as inhibitors; AID 623995, 2012;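 further: potency means the concentration at half of the fitted maximal effect; 0% = full WT IDH1 enzyme control and full inhibition = no enzyme wells; nearly all actives have a fitted effect of over 55% in size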
IDH1 R132H conf: qHTS for Inhibitors of mutant isocitrate dehydrogenase 1 (IDH1): Confirmation of Cherrypicks | actives 83% (n = 750) | shares compounds with IDH1 R132H inh | IDH1 R132H enzyme, NADPH diaphorase/resazurin fluorescence | Potency, µM (series often up to 76.6 µM), without a hit: at the highest dose activity change, negative = inhibition, usual class: inhibitors; further: potency means the concentration at half of the fitted maximal effect; nearly all actives have a fitted effect of over 50% in size
Active calls of the source: *; i = inactive; ? = inconclusive; . = no result given; [ ] = remark or other dose. Shown is part of a subset that was picked to be rich in hits. Unless noted, the call rests on the fitted dose curve; in most records, active means well fitted curve in the direction sought with a large enough effect; inconclusive means small, poorly fitted or top-dose-only effect, or another doubt; inactive means no such curve, though single readings can be large; an effect the other way counts as inactive or inconclusive.

SMILES | IDH1 R132H inh | ASM inhibitor | Mito fusion act | LDHA inh | RGS4 inhibitor | ClpP mod | Resorufin autofl | IDH1 WT | IDH1 R132H conf
CC(=O)Oc1ccc(C(=O)Nc2cccc(C(=O)c3ccc(C)c(C)c3)c2)cc1 | ? | -13% | -1% | -4 | 6% | -2% | 1 | 2% | 10µM*
CN1CCN(NC(=O)c2cc(-c3ccc(Cl)s3)nc3ccccc23)CC1 | ? | 60% | -19% | -18 | 8% | . | -2 | 7% | -2%
O=C(NC1CCCCC1)C(c1ccco1)N(Cc1cccs1)C(=O)Cn1nnc2ccccc21 (stereo not drawn) | ? | 0% | 6% | 3 | 17% | 1% | -3 | -2% | 11µM*
O=C(O)c1cccc(S(=O)(=O)N2CCN(C(c3ccccc3)c3ccccc3)CC2)c1 | ? | 0% | -1% | -10 | 10% | . | 7 | 5% | 32µM*
CCN(CC)S(=O)(=O)c1ccc(C)c(NS(=O)(=O)c2cccc(C(C)=O)c2)c1 | . | . | . | -1 | . | . | . | . | .
COc1cccc(OC)c1C(=O)Oc1ccc2c(c1)O/C(=C\c1cccnc1)C2=O | . | . | . | -5 | . | . | . | . | .
CCNC(=O)NC(=O)C(C)OC(=O)c1oc2ccccc2c1CSC1CCCCC1 (stereo not drawn) | ? | -2% | 6% | -3 | 20% | 0% | -1 | 0% | 32µM*
Cc1ccccc1N(C(=O)c1snc(C(N)=O)c1N)C(C(=O)NC1CCCC1)c1ccco1 (stereo not drawn) | ? | i | -4% | -11 | 12% | . | 2 | 13% | 40µM*
CCOc1ccc2[nH]c(=O)c(CN(CCO)C(=O)CC)cc2c1 | 9% | 41% | -3% | -6 | -19% | 28µM* | . | . | .
COc1cccc(NC(=O)CSc2nc(=O)n(Cc3ccncc3)c3c2CCC3)c1 | 4% | . | . | 6 | 6% | -3% | . | . | .
FC(F)(F)c1cccc(Nc2c3c(nc4ccc(Cl)cc24)CCC3)c1 | ? | . | . | 2 | 1% | ? | 3 | 2% | ?
COCCCNC(=O)c1c(N)n(-c2ccccc2)c2nc3ccccc3nc12 | 1% | i | 13% | 13 | -30% | -20% | . | . | .
Cc1cc(=O)c(C(=O)Nc2nnc(C3CC3)s2)nn1-c1ccccc1Cl | . | . | . | 9 | . | . | . | . | .
C=CCOC(=O)Nc1c(C(=O)OC)[nH]c2ccccc12 | 7% | -2% | 2% | -2 | -1% | -7% | . | . | .
O=C1CC(c2nc3ccccc3n2CCN2CCOCC2)CN1c1ccccc1 (stereo not drawn) | . | . | . | -12 | . | . | . | . | .
Nc1ccccc1C(=O)NCc1ccncc1 | . | . | . | 7 | . | . | . | . | .
COc1ccc(C(=O)/C=C/c2cc(OC)ccc2OC)cc1 | . | . | . | 7 | . | . | . | . | .
COc1c(CC=C(C)C)cc(C2CC(=O)c3c(O)cc(O)cc3O2)cc1CC=C(C)C (stereo not drawn) | 35µM* | -15% | 3% | -12 | -1% | -8% | -1 | 40µM* | 25µM*
S=C(Nc1cccc2ccccc12)NC1CCCCC1 | ? | 1% | 14% | 1 | 11% | . | -1 | ? | 5%
CCCNC(=O)c1cn(CC)c2cc(N3CCN(C(=O)c4ccco4)CC3)c(F)cc2c1=O | -2% | -2% | 0% | 0 | -19% | 4% | . | . | .
Cc1ccc(-n2c(=S)sc3c(=O)n(-c4ccc(F)cc4)c(SCC(=O)O)nc32)cc1C | ? | -1% | 4% | -10 | 13% | . | -22 | 0% | 13µM*
Cc1cc(NC(=O)CCC(=O)N(c2ccc(F)cc2)C(C(=O)NC2CCCC2)c2ccccc2)no1 (stereo not drawn) | ? | -3% | 1% | -3 | 9% | . | 2 | 5% | 40µM*
COc1ccc2c(CC(=O)OCc3cc(Cl)c4c(c3)OCCO4)coc2c1 | . | . | . | 13 | . | . | . | . | .
CCc1cc(C(=O)c2ccc(OC)cc2)c(NC(=O)CN2CCCC2)s1 | 46µM* | -10% | -5% | -3 | -8% | -2% | -1 | 0% | 16µM*
COC(=O)[C@H](C)NC(=O)Nc1ccccc1C(F)(F)F | 3% | 0% | -1% | -3 | -20% | 1% | . | . | .
SMILES | IDH1 R132H inh | ASM inhibitor | Mito fusion act | LDHA inh | RGS4 inhibitor | ClpP mod | Resorufin autofl | IDH1 WT | IDH1 R132H conf
O=C1C(F)=CC(COC(c2ccccc2)(c2ccccc2)c2ccccc2)OC1n1cc(F)c(=O)[nH]c1=O (stereo not drawn) | 26µM* | ? | . | -3 | ? | 1% | -3 | 50µM* | 11µM*
CCOc1cc(S(=O)(=O)N2CC=C(c3ccc(F)cc3)CC2)c(OCC)cc1-n1cnnn1 | 8% | -6% | -12% | -5 | 29% | ? | . | . | .
COCCN(Cc1ccccc1)C(=S)Nc1ccc(OC(F)F)cc1 | 4% | 0% | 12% | -1 | -2% | . | . | . | .
CSc1nn(Cc2ccc(C)cc2)c(N)c1S(=O)(=O)c1ccccc1 | 32µM* | . | . | -9 | 9% | 4% | 2 | -2% | 10µM*
COc1ccc(CCn2c(=N)c(C(=O)NCc3ccco3)cc3c(=O)n4ccccc4nc32)cc1OC | 4% | 92% | . | 0 | -31% | 1% | . | . | .
Cc1cc(C)n(-c2nc(N(c3ccccc3)c3ccccc3)nc(-n3nc(C)cc3C)n2)n1 | ? | -2% | -4% | 7 | 5% | -1% | -1 | 7% | 10µM*

Screens: PubChem BioAssay, National Center for Advancing Translational Sciences (NCATS)
